Out of some 190,000 compounds screened, about 930 (0.49%) were called active. This is one part of the list. Results with a measured potency or affinity are listed apart. Values without a mark were called inactive.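 The calls were made as follows: active = z-score of insulin promoter reporter brightness in nuclei below -3 at 5 µM, with at least 500 cells counted; inconclusive = wells with under 500 cells, flagged as toxic or sparse; inactive = the rest.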
assay: decrease of insulin promoter-GFP reporter – imaging, high-content screening, mouse beta cells (AID 1628); conditions: MIN6 insulin promoter GFP reporter, at 5 µM, active compounds read low

Compound	z-score
CCCCC1=CC2=C(c3ccco3)C(=O)C(C)(OC(=O)c3ccc(OC)cc3)C(=O)C2=CN1CC(C)C (stereo not given)	4.34
COc1ccc(C2C(C(=O)c3ccccc3)=C(C)Nc3nc4ccccc4n32)c(OC)c1 (stereo not given)	3.79
CCN(CC)c1ccc(C(=O)N/N=C/c2ccc(N3CCOCC3)cc2)cc1	3.38
CN(C)S(=O)(=O)c1ccc(NC(=O)C2COc3ccccc3O2)cc1 (stereo not given)	2
O=C(OCN1C(=O)c2ccccc2C1=O)c1ccco1	-1.25
CCOC(=O)C1C(=O)C=C(/C=C/c2ccc(N(C)C)cc2)CC1c1ccccc1 (stereo not given)	9.81
COC(=O)c1c(NC(=O)c2ccc(C)c(S(=O)(=O)Nc3ccccc3C)c2)sc2c1CCCC2	-3.01 (active)
CCOC(=O)c1ccccc1NC(=O)c1ccc2c(=O)n3c(nc2c1)CCCCC3	-3.69 (active)
COc1cc2nc(/C=C/c3ccc(N(C)C)cc3)sc2cc1SC	15.9
Cc1nc2c(ccc3nc(NC(=O)C4CC4)sc32)s1	2
Cc1nn(C)c(C)c1NC(=O)CSc1nnc(C)n1-c1ccccc1	0.56
CCOCCCNC(=O)c1ccc(N2CCCC2)c(NS(=O)(=O)c2ccc(C)cc2)c1	3.4
COC(=O)c1ccc(OCCn2cnc3ccccc3c2=O)cc1	0.57
CCN(CC)c1ccc(/C=C(/C#N)C(=O)NC(C)C)o1	6.43
CCCn1c(SCC(=O)NC2CCCCC2)nnc1-c1ccncc1	3.06
O=C1/C(=C/c2ccc(N3CCOCC3)o2)SC(=Nc2ccccc2)N1CCc1c[nH]c2ccccc12	17.8
Cc1ccc(S(=O)(=O)CCSc2nc(C)cc(C(F)(F)F)c2C#N)cc1	10.9
C=CCn1c(SCCOc2ccc(OC)cc2)nnc1C(C)NC(=O)Cc1ccc(OC)cc1 (stereo not given)	4.23
COc1ccc(-c2c[n+](CC(=O)N3c4ccccc4Sc4ccccc43)c3n2CCC3)cc1	-3.33 (active)
CCCN1C=CC(=CC=C(C#N)C#N)C=C1	4.99
CNC(=O)c1c(NC(=O)c2ccc(S(=O)(=O)N3CCCc4ccccc43)cc2)sc2c1CCN(C)C2	8.33
O=C1c2cccc3c(N4CCCCC4)ccc(c23)C(=O)N1c1ccc(O)cc1	6.1
c1ccc(-c2ccc(-c3nccc4ccccc34)[nH]2)cc1	4.38
Nc1c(C(=O)Nc2nccs2)sc2nc(-c3cccs3)cc(C(F)(F)F)c12	5.95

Compound	z-score
COc1cccc(NC(=O)CSc2nc3ccccc3c(=O)n2CCCC(=O)N2CCCC2)c1	-4.63 (active)
COc1ccc2[nH]cc(CCN3C(=O)CCC3=O)c2c1	-5.12 (active)
Cn1cc(/C=C2\SC(=S)N(NC(=O)c3ccccc3Cl)C2=O)c2ccccc21	7
Cc1csc(SCC(=O)Nc2cccc3nsnc23)n1	-3.34 (active)
COc1ccc(CNC(=O)/C=C/c2ccco2)cc1OC	1.08
Clc1ccc2[nH]c3c(NCC4CCCO4)ncnc3c2c1 (stereo not given)	-4.6 (active)
COc1cc(C(Nc2ccc3c(c2)OCO3)C(=O)NC2CCCCC2)cc(OC)c1OC (stereo not given)	-3.78 (active)
C=CCN1C(=O)/C(=C\c2ccc(OC(=O)c3ccco3)c(OC)c2)SC1=S	1.03
O=C(O)CCC(=O)N1CC=C(c2ccccc2)CC1	-3.14 (active)
Cc1noc(C)c1CS(=O)(=O)c1ccc(Br)cc1	3.18
Cc1sc2ncn(CC(=O)NCCCC(=O)N3CCN(c4ncccn4)CC3)c(=O)c2c1C	-4.71 (active)
CCc1c(C)nc2ncnn2c1N1CCC(C(=O)N2CCN(c3ccc(F)cc3)CC2)CC1	-3.04 (active)
Cc1cc2oc(=O)cc(CN3CCN(S(=O)(=O)c4ccc5c(c4)OCCO5)CC3)c2cc1C	-4.33 (active)
Cc1nc2ccccc2n1CC(=O)NCc1ccccc1	-3.91 (active)
CN(C)c1ncc(S(=O)(=O)c2ccc(Cl)cc2)c(-c2ccccc2)n1	-3.06 (active)
COc1cc2cc(C)c3nnc(SCC(=O)Nc4cc(C)on4)n3c2cc1OC	5.98
Cc1ccc(/C=N/Nc2ccc3ccccc3n2)o1	-3.22 (active)
CCCS(=O)(=O)N1CCN(Cc2ccccc2[N+](=O)[O-])CC1	-3.06 (active)
CCC(=O)c1ccc(O)c(OC)c1	-1.5
COc1ccc(CN2C(=O)/C(=C/c3ccc(-c4ccc(Cl)c(C(=O)O)c4)o3)SC2=S)cc1	5.56
Cc1cc(/C=C2\SC(=S)NC2=O)c(C)n1-c1ccc(O)cc1	3.66
CCN1C=CC2=C(C#N)C(N)C(C#N)(C#N)C(c3ccccc3C(F)(F)F)C2C1 (stereo not given)	11
O=C(O)CCCCCN1C(=O)/C(=C\c2ccc(-c3ccc(Cl)cc3)o2)SC1=S	4.23
CCOC(=O)C1=C(N2CCCCC2)c2cc3c(n2C1=O)CCCC3	-3.42 (active)

Compound	z-score
NC(=O)CC[C@@H]1NC(=O)[C@@H]2CCCN2C(=O)c2cc([N+](=O)[O-])cc(I)c2NCCCC[C@@H](C(=O)NC(CC(=O)O)C(N)=O)NC1=O (stereo not given in full)	-4.71 (active)
CCN1CC=C2C(C1)C(c1ccc(Cl)s1)C(C#N)=C(N)C2(C#N)C#N (stereo not given)	15.5
CCN(CC)CCCC(C)Nc1c2ccc(Cl)cc2nc2ccc(OC)cc12 (stereo not given)	12.4
Cc1cc(C)n(-c2ccc(OCC(=O)O)nn2)n1	3.33
CCCCN(CC(=O)NCc1ccc(Cl)cc1)S(=O)(=O)c1ccc2c(c1)OCCO2	-4.37 (active)
COc1ccc(C)cc1NC(=O)COC(C)=O	3.48
CCN(CC)CCN(Cc1cc2ccc(C)cc2[nH]c1=O)C(=O)NC1CCCCC1	-4.95 (active)
COc1ccc2c(C)cc(SCC(=O)N(C)C3CCS(=O)(=O)C3)nc2c1 (stereo not given)	4.13
Cc1ccc2c(c1)C(c1ccccc1)N(C(=O)c1cc3ccccc3oc1=O)CC(=O)N2 (stereo not given)	-4.42 (active)
Cc1nonc1NC(=O)CSc1nc2c(C)cccc2cc1C#N	12.5
CC[n+]1c(/C=C/C=C/N(C(C)=O)c2ccccc2)sc2cc(OC)ccc21	17.2
c1ccc(CSc2ccc(-c3ccccn3)nn2)cc1	4.07
CCn1ncc(C2=NOC(C(=O)Nc3cccc(C(C)=O)c3)C2)c1C (stereo not given)	-3 (active)
CC(=O)c1cccc(NC(=O)c2c(F)c(F)c(F)c(F)c2F)c1	0.06
COc1c2c(nc3ccccc13)OC(C(C)(O)COC(C)=O)C2 (stereo not given)	3.26
Cc1ccc(C(=O)NCCn2c(N)c(C#N)c3nc4ccccc4nc32)cc1	4.08
CCn1c(COc2ccc(=O)n(-c3ccccc3)n2)nnc1SCc1ccccc1C	-4.23 (active)
N#Cc1cccc(NC(=O)CSc2ccc3c4c(cccc24)C(=O)c2ccccc2-3)c1	4.94
Cn1c(N)cc(=O)n(Cc2ccccc2)c1=O	-5.18 (active)
Cc1cccc(NC(=O)Cn2cc([N+](=O)[O-])cn2)n1	2.86
CC(C)CN1C(=O)/C(=C/c2c(N3CCc4ccccc4C3)nc3ccccn3c2=O)SC1=S	16.9
COc1cc2c3nnc(-c4ccc(F)cc4)c-3cn(Cc3ccccc3)c2cc1OC	3.81
CCOc1ccccc1CNC(=O)c1cn(C)c(=O)c2c1c1ccccc1n2C	1.59
Cc1ccc(Nc2nc(Cl)c(C=O)s2)cc1Cl	6.83

Compound	z-score
CCCCCCCCCCCC(=O)c1c(O)cccc1O	-0.04
CCCN1C(=O)S/C(=C\c2ccc(N3CCOCC3)o2)C1=O	9.56
O=S(=O)(c1cccs1)N1CCCc2ccccc21	-3.97 (active)
COc1ccc(OC)c(C2=Nn3c(nnc3C3CCCCC3)SC2)c1	-6.49 (active)
CCCN1C(=O)S/C(=C/c2ccc(N3CCOCC3)o2)C1=O	14.8
O=C(O)CC12CSc3[nH]c(=O)sc3C1c1ccccc1OC2=O (stereo not given)	3.25
CCOC(=O)C(C(C)=O)C(c1ccc(OCCC(C)C)cc1)C(C(C)=O)C(=O)OCC (stereo not given)	0.98
CCN(CC)C(=O)Oc1cc(=O)n(C)c2ccccc12	-3.24 (active)
CC1=C(C(=O)OCc2ccccc2)C(c2ccccc2)NC(=O)N1CCCCCC(=O)O (stereo not given)	-5.52 (active)
Cn1cc(/C=C2\SC(=S)N(NC(=O)c3ccccc3)C2=O)c2ccccc21	6.71
O=C1c2cccnc2C(=O)N1Cc1ccco1	2.51
COc1cccc(N2CCN(c3ncccn3)CC2)c1	3.1
CCOc1ccc(CNC(=O)CCn2c(=O)oc3ccccc32)cc1	3.4
CCSc1nc2c(c(=O)[nH]c(=O)n2C)n1C	-1.45
Cn1c(=O)c(NC2CCCCC2)c2c3c(cccc31)C(=O)c1ccccc1-2	16.9
COc1ccc(CN=Cc2[nH]c3ccc(Br)c(Cl)c3c2O)cc1	8.49
CC(C)c1cccc(O)c(=O)c1	-0.46
Cc1cccc(NC(=O)COc2cccc3c2CCN(Cc2ccccc2)C3=O)c1C	-3.66 (active)
COc1cc(N=Nc2cccc(S(N)(=O)=O)c2)c2ccccc2c1N	5.92
Cc1nn(-c2ccccc2)c(C)c1NC(=O)CCl	3.88
COc1ccc(NC(=O)c2[nH]c(C)c(C(C)=O)c2C)cc1Cl	3.83
CCN1CC=C2C(C#N)=C(N)C(C#N)(C#N)[C@H](c3cccc(OC)c3OC)[C@H]2C1	11.6
CCCCc1c(C)nn(-c2nnc3c4ccccc4n(CC)c3n2)c1C	-3.04 (active)

— PubChem BioAssay AID1628 (Sanford-Burnham Center for Chemical Genomics, 2009)
